In PubChem BioAssay (NCATS) one finds Z-AUC and Potency data, which are given here for 36 compounds.

The assay in a line: qHTS drug screen for cell cycle checkpoint inhibitors in PARPi-resistant BRCA-mutant ovarian cancer cell lines. (AID 1963452). Particulars: PEO1/OlaR viability, CellTiter-Glo luminescence, 96 h; for Z-AUC: stronger effect = lower value. The procedure, abridged:
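PEO1, PEO4 and PEO1/OlaR ovarian cancer cells, 600 per well, exposed 96 h at 37C to a dilution series. Viability read by CellTiter-Glo luminescence, normalized to DMSO and empty wells; activity summarized as Z-AUC.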
(In qHTS, concentration-response curves come from the screen itself.)

Setting [1] is: measured here: PEO1 parental Z-AUC.

Molecules are shown by their SMILES. Calls of active or inactive are those of the source. The call rests on the fitted dose curve.
Potency means the concentration at half of the fitted maximal effect.

`Nc1nc(-c2nn(Cc3ccccc3F)c3ncccc23)nc(N)c1N1CCOCC1`: the Z-AUC is -0.481 (inactive). For the same compound, the Z-AUC under setting [1] is -0.352. Further, the Z-AUC (measured here: PEO4 Z-AUC) is -0.594.

On to `CC[C@H](CO)Nc1nc(NCc2ccccc2)c2ncn(C(C)C)c2n1`, for which the Z-AUC is 0.956 (inactive). The Z-AUC under setting [1] was determined as 1.03. The Z-AUC (measured here: PEO4 Z-AUC) came out at 1.29.

As to `C#Cc1cccc(Nc2ncnc3cc(OC)c(OCCCCCCC(=O)NO)cc23)c1`, the Potency was 616 nM (active).

Consider `O=C(Nc1cn[nH]c1-c1nc2ccc(CN3CCOCC3)cc2[nH]1)NC1CC1`, for which the Potency was 871 nM (active).

With `CC(C)CC(=O)Nc1n[nH]c2c1CN(C(=O)C1CCN(C)CC1)C2(C)C`, the Z-AUC was -0.913 (inactive). Besides, under setting [1], the Z-AUC was -0.186. The Z-AUC (measured here: PEO4 Z-AUC) was -0.504.

In the case of `Cc1cc(Nc2cc(NC(=O)c3c(Cl)cccc3Cl)ccn2)nc(N)n1`, the Z-AUC was -0.241 (inactive). For the same compound, the Z-AUC under setting [1] is -1.26. The Z-AUC (measured here: PEO4 Z-AUC) is -0.959.

Turning to `c1cc(-c2cnn3cc(-c4ccc(OCCN5CCCCC5)cc4)cnc23)ccn1`, the Z-AUC is 0.293 (inactive). The Z-AUC under setting [1] stood at 0.413. In addition, the Z-AUC (measured here: PEO4 Z-AUC) was determined as 0.377.

Consider `Cc1cnc(Nc2ccc(F)cc2Cl)nc1-c1c[nH]c(C(=O)N[C@H](CO)c2cccc(Cl)c2)c1`, for which the Z-AUC is 0.276 (inactive). Also, the Z-AUC under setting [1] came out at 0.0916. Moreover, the Z-AUC (measured here: PEO4 Z-AUC) was 0.18.

Take `Cc1cc(N2CCOCC2)cc2[nH]c(-c3c(NC[C@@H](O)c4cccc(Cl)c4)cc[nH]c3=O)nc12`: the Z-AUC was -0.44 (inactive). In addition, under setting [1], the Z-AUC is -0.435. Further, the Z-AUC (measured here: PEO4 Z-AUC) was -0.57.

Regarding `O=C(NC1CCNCC1)c1[nH]ncc1NC(=O)c1c(Cl)cccc1Cl`, the Potency is 977 nM (active). Further, the Z-AUC under setting [1] is -1.49. Further, the Z-AUC (measured here: PEO4 Z-AUC) was -1.05.

Turning to `COc1ccc(C(=O)CC2(O)C(=O)Nc3c(Cl)ccc(Cl)c32)cc1` (centres undefined), the Z-AUC is -0.119 (inactive). In addition, the Z-AUC under setting [1] is -0.455. Where the note is “measured here: PEO4 Z-AUC”, the Z-AUC was -0.085.

`O=C(CCCCCCNC(=O)c1cnc(N(c2ccccc2)c2ccccc2)nc1)NO`: the Z-AUC is 0.809 (inactive). In addition, the Z-AUC under setting [1] was 0.473. For the same compound, the Z-AUC (measured here: PEO4 Z-AUC) turned out to be 0.434.

With `O=C(O)c1ccc2c(c1)nc(Nc1cccc(Cl)c1)c1ccncc12`, the Z-AUC was -0.0299 (inactive). The Z-AUC under setting [1] was -0.574. In addition, the Z-AUC (measured here: PEO4 Z-AUC) was -0.726.

As for `Cc1c(Cn2c(C)nc3c(C(=O)O)cc(N4CCOCC4)cc32)cccc1C(F)(F)F`, the Z-AUC was 0.672 (inactive). Further, under setting [1], the Z-AUC is 0.875. For the same compound, the Z-AUC (measured here: PEO4 Z-AUC) was determined as 0.3.

Turning to `CC1(C)CCC(c2ccc(Cl)cc2)=C(CN2CCN(c3ccc(C(=O)NS(=O)(=O)c4ccc(N[C@H](CCN5CCOCC5)CSc5ccccc5)c(S(=O)(=O)C(F)(F)F)c4)cc3)CC2)C1`, the Z-AUC is -0.481 (inactive). Further, the Z-AUC under setting [1] is -0.554. Moreover, the Z-AUC (measured here: PEO4 Z-AUC) is -1.15.

With `CC(C)c1ccc(Cn2ccc3c4c(N)nc(NC5CC5)nc4ccc32)cc1`, the Z-AUC was -1.65 (inactive). Under setting [1], the Z-AUC is -2.21. Also, the Z-AUC (measured here: PEO4 Z-AUC) is -2.38.

On to `CN(c1ncccc1CNc1nc(Nc2ccc3c(c2)CC(=O)N3)ncc1C(F)(F)F)S(C)(=O)=O`, for which the Z-AUC was -0.236 (inactive). Further, under setting [1], the Z-AUC is -0.701. The Z-AUC (measured here: PEO4 Z-AUC) was -0.665.

With `CNC(=O)c1cc(Oc2ccc(NC(=O)Nc3cc(C(C)(C)C)nn3-c3ccc4ncccc4c3)c(F)c2)ccn1`, the Z-AUC was 0.924 (inactive). The Z-AUC under setting [1] was 1.09. Further, for the setting “measured here: PEO4 Z-AUC”, the Z-AUC amounted to 1.19.

For the compound `CN(C)CC(C)(C)CNc1nn2c(-c3ccccc3)nnc2cc1C1CCC1`, the Z-AUC is 0.384 (inactive). In addition, the Z-AUC under setting [1] came out at 0.768. In addition, where the note is “measured here: PEO4 Z-AUC”, the Z-AUC was found to be 0.988.

As for `CC(C)(C)OC(=O)Nc1ccc(-c2cc(C(=O)NCCCCCCC(=O)NO)no2)cc1`, the Z-AUC was -0.0304 (inactive). Besides, under setting [1], the Z-AUC was found to be 0.0473. Moreover, for the setting “measured here: PEO4 Z-AUC”, the Z-AUC was 0.196.

As for `COc1ccc2c(c1)CC[C@@H](CN(C)CC(=O)O)[C@H]2c1ccccc1`, the Z-AUC is 0.47 (inactive). Moreover, the Z-AUC under setting [1] was found to be 1.17. Moreover, the Z-AUC (measured here: PEO4 Z-AUC) stood at 1.29.

Regarding `Cn1cc(-c2ccncc2)c(-c2ccc(OCc3ccc4ccccc4n3)cc2)n1`, the Z-AUC is 0.205 (inactive). Moreover, the Z-AUC under setting [1] is -0.209. In addition, the Z-AUC (measured here: PEO4 Z-AUC) came out at 0.0189.

As for `CC(C)[C@H](C(=O)Nc1ccc(C(=O)NO)cc1)c1ccccc1`, the Potency is 1380 nM (active). Also, the Z-AUC under setting [1] was -1.53. Further, for the setting “measured here: PEO4 Z-AUC”, the Z-AUC is -1.69.

For the compound `Cc1coc2c1C(=O)C(=O)c1c-2ccc2c1CCCC2(C)C`, the Z-AUC is 1.2 (inactive). The Z-AUC under setting [1] was found to be 0.989. Besides, where the note is “measured here: PEO4 Z-AUC”, the Z-AUC was 0.949.

With `c1ccc2c(CCNc3ccc(Nc4ccncc4)cc3)c[nH]c2c1`, the Potency was 1230 nM (active). Under setting [1], the Z-AUC is -1.4. Where the note is “measured here: PEO4 Z-AUC”, the Z-AUC is -1.17.

With `COc1cc(OC2CCN(C)CC2)ccc1Nc1ncc2c(n1)n(C1CCCC1)c(=O)n2C`, the Z-AUC is 0.704 (inactive). Also, under setting [1], the Z-AUC turned out to be 0.287. Further, where the note is “measured here: PEO4 Z-AUC”, the Z-AUC is 0.275.

For the compound `C[C@@H](Oc1cc(-c2cnn(C3CCNCC3)c2)cnc1N)c1c(Cl)ccc(F)c1Cl`, the Z-AUC is 0.111 (inactive). Also, the Z-AUC under setting [1] was -0.187. Also, the Z-AUC (measured here: PEO4 Z-AUC) is -0.116.

With `CNC(=O)c1ccc(N2C(=S)N(c3cnc(C#N)c(C(F)(F)F)c3)C(=O)C23CCC3)cc1F`, the Z-AUC was 0.293 (inactive). The Z-AUC under setting [1] was -0.208. Further, where the note is “measured here: PEO4 Z-AUC”, the Z-AUC amounted to 0.0749.

On to `C=CC(=O)Nc1cccc(Oc2nc(Nc3ccc(N4CCN(C)CC4)cc3OC)ncc2Cl)c1`, for which the Z-AUC was -0.915 (inactive). The Z-AUC under setting [1] is -0.879. For the setting “measured here: PEO4 Z-AUC”, the Z-AUC was -0.954.

Turning to `Nc1cccc(-c2cc3c(Oc4cccc(O)c4)ncnc3[nH]2)c1`, the Z-AUC is -0.838 (inactive). Also, the Z-AUC under setting [1] was -0.58. For the same compound, the Z-AUC (measured here: PEO4 Z-AUC) is -0.859.

On to `COc1cc(C(=O)N2CCC(N3CCN(C)CC3)CC2)ccc1Nc1ncc2c(n1)N(C)c1ccccc1C(=O)N2C`, for which the Z-AUC is -0.667 (inactive). Moreover, the Z-AUC under setting [1] was -0.239. Further, the Z-AUC (measured here: PEO4 Z-AUC) is -1.55.

In the case of `Nc1ccccc1NC(=O)c1ccc(CNc2nccc(-c3cccnc3)n2)cc1`, the Z-AUC was -0.45 (inactive). Besides, the Z-AUC under setting [1] was -0.821. Besides, the Z-AUC (measured here: PEO4 Z-AUC) is -0.657.

With `C=CC(=O)Nc1cc2c(Nc3ccc(F)c(Cl)c3)ncnc2cc1OCCCN1CCOCC1`, the Z-AUC is -0.343 (inactive). For the same compound, the Z-AUC under setting [1] was -0.823. Further, for the setting “measured here: PEO4 Z-AUC”, the Z-AUC is -1.15.

Turning to `CCCCCN(CCC12CC3CC(CC(C3)C1)C2)C(=O)NCCCc1ccncc1`, the Z-AUC is -0.0878 (inactive). Also, under setting [1], the Z-AUC is 0.162. Where the note is “measured here: PEO4 Z-AUC”, the Z-AUC is -0.141.

Turning to `Cn1cncc1[C@@](N)(c1ccc(Cl)cc1)c1ccc2c(c1)c(-c1cccc(Cl)c1)cc(=O)n2C`, the Z-AUC is -0.153 (inactive). For the same compound, under setting [1], the Z-AUC was found to be 0.145. Further, the Z-AUC (measured here: PEO4 Z-AUC) was -0.275.

Regarding `COc1cc2c(NC3CCN(C(C)C)CC3)nc(C3CCCCC3)nc2cc1OCCCN1CCCC1`, the Z-AUC was 0.841 (inactive). Under setting [1], the Z-AUC was found to be 0.768. For the setting “measured here: PEO4 Z-AUC”, the Z-AUC is 0.938.
